Assay results reported in PubChem BioAssay (NCATS).
Several values for one entry are separate records, joined by “and”; a condition that tells them apart may be missing. Equal entries are not always repeated. Inconclusive results are not listed. Activity calls are given as the source filed them. Unless noted, the call rests on the fitted dose curve; in most records, active means well fitted curve in the direction sought with a large enough effect; inconclusive means small, poorly fitted or top-dose-only effect, or another doubt; inactive means no such curve, though single readings can be large; an effect the other way counts as inactive or inconclusive.

Legend:
[1] = Cell Viability - HepG2 (AID 433; calls by dose curve;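 further: potency means the concentration at half of the fitted maximal effect; potency for ATP loss meaning cytotoxicity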); settings: qHTS
Procedure, shortened: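 Cytotoxicity is scored as loss of intracellular ATP in HepG2 cells exposed to compounds for 40 h. Concentration-response curves, normalized to DMSO and 100 uM tamoxifen, give AC50 values.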

[2] = Cell Viability - MRC5 (AID 434; calls by dose curve;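 further: potency means the concentration at half of the fitted maximal effect; potency reflects cytotoxicity seen as loss of intracellular ATP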); settings: MRC5 lung fibroblast viability, qHTS
Procedure, shortened: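 MRC5 normal human lung fibroblasts, 1500 cells/well, exposed to compound for 40 hr at 37 C. Cellular ATP was read by CellTiter-Glo luminescence; data normalized to DMSO and 100 uM tamoxifen, with AC50 from Hill fits.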

[3] = biological target: Mitogen-activated protein kinase 10 (Mus musculus) (UniProt Q61831); experiment: JNK3 AlphaScreen Assay (AID 530; active means well fitted curve in either direction with a large enough effect, not every such curve was filed as active;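 further: kinase came from lysate of stimulated human HepG2 cells; signal reports phosphorylation of biotinylated GST-cJun 1-79 at Ser73 with 10 µM ATP; on the % scale 0 is the no-effect control and ±100 the full control effect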); settings: JNK3 lysate, c-Jun phosphorylation; series mostly up to 57.1 µM
Procedure, shortened: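 qHTS format: compounds tested as titrations against IL-1beta/TNF-alpha-activated HepG2 lysate JNK3 with biotin-GST-cJun substrate and 10 uM ATP at room temperature. Loss of anti-phospho-cJun AlphaScreen signal indicates inhibition.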

[4] = Cell Viability - HUV-EC-C (AID 542); settings: HUV-EC-C endothelial cell viability, qHTS; series mostly up to 92.2 µM; further: on the % scale 0 is the no-effect control and ±100 the full control effect; nearly all actives have a fitted effect of over 35% in size
Procedure, shortened: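 HUV-EC-C normal human vascular endothelial cells, 1000 cells/well, pre-incubated 5 hr at 37 °C, then exposed to compounds for 40 hr at 37 °C in complete medium. Viability measured as intracellular ATP by CellTiter-Glo luminescence; AC50 from Hill fits.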

[5] = Cell Viability - SH-SY5Y (AID 544); settings: SH-SY5Y neuroblastoma cell viability; viability change, negative = cytotoxic: at 92.2 µM (top of the series); further: nearly all actives have a fitted effect of over 55% in size
Procedure, shortened: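 Human neuroblastoma SH-SY5Y cells (1500/well) in complete medium were exposed to compounds for 40 hr at 37 °C; intracellular ATP was then quantified by CellTiter-Glo luminescence after 20 min at room temperature. AC50 came from Hill-equation concentration-response fits.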

[6] = Cell Viability - Renal Proximal Tubule (AID 545); settings: renal proximal tubule cells viability; at 91.7 µM (top of the series), primary cells of rat origin unless noted; further: nearly all actives have a fitted effect of over 40% in size
Procedure, shortened: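 Cytotoxicity is scored as a concentration-dependent drop in cellular ATP in primary rat renal proximal tubule cells exposed for 40 hr. AC50 derives from Hill modelling.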

[7] = Cell Viability - Mesenchymal (AID 546); settings: mesenchymal cells viability, qHTS; series mostly up to 91.7 µM;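 further: cells exposed to compound for 40 hours before reading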
Procedure, shortened: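 Human kidney mesenchymal cells from normal renal glomeruli, 1000 cells/well, rested 5 hr at 37 °C, then treated 40 hr at 37 °C in complete medium. Cellular ATP read by CellTiter-Glo luminescence; AC50 from Hill-equation fits.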

[8] = Cellular Toxicity (caspase-3) HUV-EC-C (AID 656); settings: HUV-EC-C cells, caspase-3 activation (apoptosis), vehicle = 0, 100 µM tamoxifen = 100%; series mostly up to 92.2 µM
Procedure, shortened: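 Read-out: luminescence proportional to caspase 3/7 activity, measured 20 min after adding Caspase-Glo 3/7 reagent. Cells (HUV-EC-C) had received compound for 16 hr at 37°C. Increases relative to DMSO and 100 uM tamoxifen gave concentration-response AC50 values.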

[9] = Cellular Toxicity (caspase-3) SHSY5Y (AID 657); settings: SH-SY5Y caspase-3 activation, DMSO zero, 10 µM staurosporine = 100%; series mostly up to 91.7 µM
Procedure, shortened: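 Cells plated and incubated 5 h at 37 °C, dosed over a concentration range, incubated 16 h, then given Caspase-Glo 3/7 reagent for 1 h at room temperature before luminescence reading. Staurosporine (10 uM) defined full stimulation.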

[10] = Cellular Toxicity (caspase-3) MRC-5 (AID 659); settings: MRC-5 cells, luminescence, normalized: DMSO 0%, 10 µM staurosporine 100%; series mostly up to 91.7 µM
Procedure, shortened: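 MRC-5 human normal lung fibroblasts, 1500 cells/well, treated 16 h at 37 °C in complete medium. Caspase 3/7 measured by Caspase-Glo luminescence after 1 h at room temperature. Normalized to DMSO and 10 uM staurosporine; AC50 from Hill fit.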

[11] = Cellular Toxicity (caspase-3) Mesangial (AID 660); settings: mesangial cells, normalized: DMSO 0%, 100 µM tamoxifen 100%; series mostly up to 91.7 µM;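 further: cells exposed to compound for 16 h before the caspase read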
Procedure, shortened: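 Human renal glomerular mesangial cells (1000/well) were treated with compounds for 16 h at 37 °C in complete medium, then caspase 3/7 activity was read by Caspase-Glo luminescence. Data were normalized to DMSO and 100 uM tamoxifen; AC50 from Hill fits.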

[12] = Cell Viability - LYMP1-002 - Assay at 16 hr (AID 948); settings: LYMP1-002 lymphoblastoid cell viability; series mostly up to 92.2 µM;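 further: 0% = DMSO alone and full effect = 92 µM tetraoctylammonium bromide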
Procedure, shortened: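 Acute cytotoxicity is scored as a concentration-dependent fall in intracellular ATP in a human lymphoblastoid line (LYMP1-002) after 16 hr compound exposure at 37 C, measured by luciferase luminescence.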

[13] = MultiTox-Fluor Cytotoxicity Assay - LYMP1-003 - Dead Cells (AID 961); settings: LYMP1-003 lymphoblastoid cells, dead-cell protease fluorescence; series mostly up to 92.2 µM;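 further: 0% = DMSO and 100% = tetraoctylammonium bromide; nearly all actives have a fitted effect of over 70% in size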
Procedure, shortened: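 LYMP1-003 human lymphoblastoid cells (2500/well) exposed to compound 16 h at 37 C in complete medium; dead-cell protease read with bis-AAF-R110 fluorescence (Ex/Em 485/520) after 60 min at room temperature. Normalized to DMSO and 15 uM tetraoctylammonium bromide; AC50 from Hill fit.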

[14] = Cell Viability - LYMP1-003 - Assay at 24 hr (AID 963); settings: LYMP1-003 lymphoblastoid cell viability; series mostly up to 92.2 µM;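 further: plate controls were DMSO only for no effect and tetraoctylammonium bromide positive control for full effect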
Procedure, shortened: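 Human lymphoblastoid LYMP1-003 cells (2500/well) were rested 5 hr at 37 C, then exposed to compounds in complete medium for 24 hr at 37 C. Cellular ATP was quantified by CellTiter-Glo luminescence, and AC50 values came from Hill fits of concentration-response data.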

[15] = Cell Viability - LYMP2-015 (AID 971); settings: LYMP2-015 lymphoblastoid cell viability; series mostly up to 92.2 µM;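 further: 0% = DMSO only and full effect = 92 µM tetraoctylammonium bromide; nearly all actives have a fitted effect of over 55% in size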
Procedure, shortened: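 Human lymphoblastoid cells (2500/well) in complete medium were preincubated 5 hr at 37 C, then compound-treated 24 hr at 37 C. Intracellular ATP was read by CellTiter-Glo luminescence after 30 min at room temperature; AC50 came from Hill-equation concentration-response fits.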

[16] = Cell Viability - LYMP2-025 (AID 976); settings: LYMP2-025 lymphoblastoid cell viability; series mostly up to 92.2 µM;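 further: plate controls were DMSO only for no effect and tetraoctylammonium bromide control for full effect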
Procedure, shortened: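 Human lymphoblastoid LYMP2-025 cells (2500/well) were pre-incubated 5 hr at 37 C, then treated with compounds for 24 hr at 37 C in complete medium. Viability was read as intracellular ATP by CellTiter-Glo luminescence; AC50 from Hill fits.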

[17] = qHTS Assay for Identification of Small Molecule Inducers of Hypoxia Response (AID 2120; active means well fitted curve in the direction sought with a large enough effect in the signal ratio, with a control signal flat, not every such curve was filed as active; the % refers to the signal ratio; further: 0% is about no effect); settings: hypoxia response reporter cells, beta-lactamase ratio readout; series mostly up to 104 µM
Procedure, shortened: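 HRE-beta-lactamase reporter in CellSensor HRE-bla ME-180 cells, 2500 cells/well in Opti-MEM with 0.5% dialyzed FBS; compounds tested as titration series, 17 h at 37 degrees C. CCF4 substrate 2.5 h at room temperature; AC50 from 460/530 nm ratio.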

[18] = qHTS assay for small molecule agonists of the antioxidant response element (ARE) signaling pathway measured by Nrf2-dependant transcriptional activity - cell viability counter screen (AID 720653; active means well fitted curve in the direction sought with a large enough effect in the repeat runs; an effect the other way counts as inactive or inconclusive; further: on the % scale 0 is the no-effect control and ±100 the full control effect); settings: ARE-bla HepG2 viability, CellTiter-Glo ATP luminescence, 16 h; active compounds read low
Procedure, shortened: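 ARE-bla HepG2 cells treated with compounds for 16 h at 37C; this counter screen measures viability as intracellular ATP by CellTiter-Glo luminescence after 30 min at room temperature.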

[19] = qHTS assay for cell viability of HEK293 cells (AID 743288); settings: ATP luminescence (CellTiter-Glo), 18 h; max response: active compounds read low; further: on the % scale 0 is the no-effect control and ±100 the full control effect; nearly all actives have a fitted effect of over 50% in size
Procedure, shortened: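 The Tox21 protocol used parental HEK293 cells treated for 18 h at 37 C with compounds delivered by pintool; ATP-coupled luminescence after 30 min at room temperature gave viability.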

[20] = qHTS assay for cell viability of the p53RE-bla HCT-116 cell line (AID 743292); settings: p53RE-bla HCT-116 viability, ATP luminescence, 16 h; series mostly up to 95 µM; further: on the % scale 0 is the no-effect control and ±100 the full control effect; nearly all actives have a fitted effect of over 55% in size
Procedure, shortened: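 In this qHTS counter-screen, metabolically competent p53RE-bla HCT-116 cells were counted via their ATP content. Compounds were applied for 16 h at 37 C and luciferase-coupled luminescence was measured.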

CC(=O)[O-].CC(=O)[O-].O.O.O.[Pb+2]
inactive: Potency [1] > 92 µM | Potency [2] > 92 µM | outcome [3] | Potency [4] | Potency [5] | activity change, negative = cytotoxicity [6] -5.61% and -0.959% | outcome [7] | outcome [8] | outcome [9] | outcome [10] | outcome [11] | Potency [12] | Potency [13] | Potency [14] | Potency [15] | Potency [16] | outcome [17] | max response [18] -9.67% and 5.41% | max response [19] -11.3% and -5.22% | Potency [20]

C=CCOC(=O)c1ccccc1N
inactive: Potency [1] > 92 µM | Potency [2] > 92 µM | outcome [3] | Potency [4] | Potency [5] | activity change, negative = cytotoxicity [6] -5.75% [at 91.7 µM] | outcome [7] | outcome [8] | outcome [9] | outcome [10] | outcome [11] | Potency [12] | Potency [13] | Potency [14] | Potency [15] | Potency [16] | outcome [17] | max response [18] 4.08% | max response [19] 8.68% | Potency [20]

COc1ccc(C=O)cc1OC
inactive: Potency [1] > 92 µM | Potency [2] > 92 µM | outcome [3] | Potency [4] | Potency [5] | activity change, negative = cytotoxicity [6] -7.47% | outcome [7] | outcome [8] | outcome [9] | outcome [10] | outcome [11] | Potency [12] | Potency [13] | Potency [14] | Potency [15] | Potency [16] | outcome [17] | max response [18] -2.79% and -2.46% | max response [19] -6.04% and -11.4% | Potency [20]

CCCC(=O)Cl
inactive: Potency [1] > 92 µM | Potency [2] > 92 µM | outcome [3] | Potency [4] | Potency [5] | activity change, negative = cytotoxicity [6] 0.416% | outcome [7] | outcome [8] | outcome [9] | outcome [10] | outcome [11] | Potency [12] | Potency [13] | Potency [14] | Potency [15] | Potency [16] | outcome [17] | max response [18] 18.2% | max response [19] 0.489% | Potency [20]

C=CCOC(C)=O
inactive: Potency [1] > 92 µM | Potency [2] > 92 µM | outcome [3] | Potency [4] | Potency [5] | activity change, negative = cytotoxicity [6] -1.33% | outcome [7] | outcome [8] | outcome [9] | outcome [10] | outcome [11] | Potency [12] | Potency [13] | Potency [14] | Potency [15] | Potency [16] | outcome [17] | max response [18] -12.1% | max response [19] -4.78% | Potency [20]
